Source: PubChem BioAssay (several laboratories)
An excerpt weighted towards active compounds, which were near 3.5% of everything screened.
GDH-TPI counter-1 = inhibits GDH-TPI coupling enzymes, artifact for Mtb FBA screen | GDH-TPI coupled enzyme counterscreen, NADH absorbance | inhibition, % at 4.8 µM | 360,000 compounds, 1.2% hits | AID 588335; in the data active = inhibition above about 30%;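 note: 0% = DMSO wells and 100% = wells lacking the enzyme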
Rv3671c inh = inhibits the M. tuberculosis serine protease Rv3671c; P9WHR9; inhibition, % at 5.96 µM; 320,000 compounds, 0.048% hits; in the data active = inhibition above about 38%;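 note: extracellular domain of Rv3671c used as enzyme; 0% = enzyme with DMSO and 100% = no enzyme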
UGM FP inh = Mtb UDP-galactopyranose mutase inhibition | P9WIQ1 | purified UGM, fluorescence polarization probe displacement | inhibition, % at 10 µM | 320,000 compounds, 0.06% hits | AID 504406; in the data active = inhibition above about 10%, passing the limit was not always enough
Target sequence (P9WIQ1 whole entry, looked up): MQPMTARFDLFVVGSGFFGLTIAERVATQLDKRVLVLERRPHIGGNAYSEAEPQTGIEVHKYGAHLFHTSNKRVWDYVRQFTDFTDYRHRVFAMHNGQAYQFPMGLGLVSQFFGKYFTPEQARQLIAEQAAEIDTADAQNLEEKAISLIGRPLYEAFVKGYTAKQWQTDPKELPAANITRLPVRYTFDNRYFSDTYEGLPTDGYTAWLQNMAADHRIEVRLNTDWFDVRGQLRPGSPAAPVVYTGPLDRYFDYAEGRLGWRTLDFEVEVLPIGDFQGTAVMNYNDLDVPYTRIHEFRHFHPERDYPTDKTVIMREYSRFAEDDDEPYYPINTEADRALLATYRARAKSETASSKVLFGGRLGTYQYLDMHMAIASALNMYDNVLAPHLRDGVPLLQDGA
FBA Mtb inh = Mtb fructose-bisphosphate aldolase inhibition. P9WQA3. inhibition, % at 1 µM. 360,000 compounds, 2.3% hits. AID 588726. purified M. tuberculosis FBA, fluorescence read-out;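 note: 0% = vehicle and 100% = reference inhibitor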
Mtb FBA inh conf = Mtb FBA inhibition, confirmed | shares compounds with FBA Mtb inh | purified M. tuberculosis FBA, fluorescence read-out | inhibition, % at 1 µM | 5,600 compounds, 78% hits | AID 651616;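 note: 0% = vehicle wells and 100% = reference inhibitor wells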
GDH-TPI counter-2 = inhibits GDH-TPI coupling enzymes, flagging Mtb FBA hits. shares compounds with FBA Mtb inh. GDH-TPI coupled enzyme counterscreen, fluorescence. inhibition, % at 1 µM. 5,600 compounds, 81% hits; in the data active = inhibition above about 10%
GDH-TPI dose = GDH-TPI dose response counter-screen for Mtb FBA; shares compounds with FBA Mtb inh; IC50, µM; GDH-TPI coupled enzyme assay, fluorescence, artifact counterscreen; AID 652145; 170 compounds, 79% hits; call rule not given here
Active calls of the source: *; / = no result shown; + = active, no number. Cut-off read from the data, not from the text of the source, unless noted: active = inhibition above about 27%; inactive = the rest.

SMILES	GDH-TPI counter-1	Rv3671c inh	UGM FP inh	FBA Mtb inh	Mtb FBA inh conf	GDH-TPI counter-2	others
CCCCn1c(SCC(=O)NNC(=O)c2ccco2)nnc1-c1ccco1	-5	-15	1	-4	/	/
COc1ccc(/C=C/c2c(-c3ccc(OC)cc3)sc3ccc(N4CCOCC4)cc23)cc1	23	0	-2	4	/	/
C(=C\c1ccco1)/c1nc2ccccc2[nH]1	28	5	0	23	/	/
COc1cc2c(cc1NC(=S)Nc1cccc(C)c1)oc1ccccc12	31*	-6	-1	87*	12	-4	GDH-TPI dose=>10
Cc1ncc(CO)c(CO)c1O	10	-3	0	4	/	/
COc1cccc2c(=O)cn[nH]c12	19	-9	11*	76*	6	-4
Cc1ccc([C@H]2N[C@]3(CCCN(Cc4ccc(F)cc4)C3=O)[C@H]3C(=O)N(C)C(=O)[C@@H]23)cc1	9	/	/	-1	/	/
CN1c2ccsc2C(O)=C(C(=S)Nc2ccccc2)S1(=O)=O	30	3	2	0	/	/
CCN(CC)C(=O)c1c(C)nc2ccccn12	2	-2	0	1	/	/
COc1ccc2c(c1)cc(C(=O)N[C@H](C(=O)N1CCC[C@H]1C(=O)O)C(C)C)n2C	11	-3	1	106*	159*	113*
Cc1ccc(S(=O)(=O)N(C)C)cc1NC(=O)C1CCCCN1S(=O)(=O)c1ccccc1 (configuration not stated)	3	-11	1	106*	132*	108*
Cc1cc(-n2ccnc2)n2c(nc3ccccc32)c1C#N	11	-9	2	23	/	/
O=C(O)c1ccc2c(c1)C(=O)N(CCCCCCCN1C(=O)c3ccc(C(=O)O)cc3C1=O)C2=O	2	-7	1	-1	/	/
Cc1cc(=O)n2cc(-c3ccccc3)nc2[nH]1	6	-8	0	89*	121*	94*
O=c1c2c(-c3ccccc3)csc2nc2c3ccccc3c(NCCN3CCOCC3)nn12	0	/	/	29*	94*	66*
Cc1ccc(S(=O)(=O)N2CCCCC2)cc1C(=O)NCCCN1CCOCC1	2	6	5	2	/	/
COc1ccc(N2CCN(C(=O)COC(=O)Cc3c(F)cccc3Cl)CC2)cc1	-7	12	-3	0	/	/
COc1ccc(Cc2[nH]n3c(=O)cc(C)nc3c2-c2ccccc2)cc1	0	12	2	27*	157*	147*
N#CC1=C(C2CC2)CC(c2ccccc2)C(C#N)=C1N (configuration not stated)	8	-7	0	33*	13	-4	GDH-TPI dose=>10
C[C@@H]1CN([C@@H](C)CO)C(=O)c2cc(Br)cnc2O[C@H]1CN(C)C(=O)Nc1ccc(F)cc1	5	/	/	1	/	/
CCCCc1cc(=O)oc2cc(OCC(=O)N3CCOCC3)ccc12	16	-4	-2	30*	139*	101*
CCn1cc(C(=O)NCc2cccnc2)c(=O)c2cc(F)c(N3CCN(C(=O)c4ccco4)CC3)cc21	3	-7	0	48*	53*	45*
COc1ccc(C(=O)c2sc3nc(-c4ccc(OC)cc4)ccc3c2N)cc1	19	3	4	34*	28*	31*
O=C(c1ccccn1)N1CCCC(N2CCN(c3cccc(C(F)(F)F)c3)CC2)C1 (configuration not stated)	3	6	0	1	/	/
O=C(NCCCN1CCOCC1)c1cc2c(=O)[nH]c3ccccc3c2s1	21	0	-1	88*	36*	24*
SMILES	GDH-TPI counter-1	Rv3671c inh	UGM FP inh	FBA Mtb inh	Mtb FBA inh conf	GDH-TPI counter-2	others
Cn1c2ccccc2c2ncn(Cc3ccc(F)cc3)c(=O)c21	3	-3	3	16	/	/
CN(C)c1ccc(C=NN2CCCCCC2)cc1	25	/	/	-7	/	/
O=C(Cn1c2ccccc2c(=O)c2ccccc21)Nc1cccc(F)c1	6	-95	-3	90*	100*	71*
COc1cc2cc(C(c3nnnn3Cc3ccc(F)cc3)N3CCCCCC3)c(=O)[nH]c2cc1OC (configuration not stated)	22	4	-1	49*	-2	-2
Cc1cccn2c(=O)c3cc(C(=O)N(C)C)n(C)c3nc12	20	-3	-1	49*	93*	69*
COC(=O)c1ccc(/C=N/NC(=O)CC(=O)NC(C)C)cc1	3	-5	1	-3	/	/
CCc1c(C)nc2c(-c3ccccc3)c[nH]n2c1=O	6	0	0	33*	15	9	GDH-TPI dose=8.1*
Cc1cccc(OC(=O)Nc2ccc(C(=O)O)c(O)c2)c1	16	/	/	29*	+	180*
Fc1ccccc1/C=N/n1cc(-c2ccccc2)[nH]c1=S	-2	2	-1	51*	137*	127*
CCNC(=O)C1CCCN(C(=O)c2cnc3ccccc3n2)CC1 (configuration not stated)	2	/	/	-3	/	/
Cn1c2ccccc2c2cc(C(=O)N3CCN(CCO)CC3)sc21	18	4	-4	29*	122*	90*
COc1ccc(-n2nc3ccc(N)cc3n2)cc1Cl	24	-9	-2	64*	50*	44*
Cc1c(OC(C)C(=O)NCCCN2CCOCC2)ccc2c3c(c(=O)oc12)CCC3 (configuration not stated)	11	-1	-4	18	/	/
COCCn1c(N)c(C(=O)NCc2cccs2)c2nc3ccccc3nc21	-11	-84	1	101*	116*	77*
CCCc1cc(=O)oc2cc(C)cc(OCC(=O)Nc3cccnc3)c12	11	-27	-1	82*	7	0
CCOC(=O)CC(NC(=O)c1cc2cccc(OC)c2oc1=O)c1ccc(OC)cc1 (configuration not stated)	12	-12	0	-1	/	/
Cc1cc(N2CCOCC2)nc2ccc(NC(=O)CCC(=O)N3CCCCC3)cc12	-1	-2	2	37*	44*	33*
Cc1ccc(CCNS(=O)(=O)c2cc(Br)cnc2N)cc1	5	-1	-1	7	/	/
CC(NC(=O)c1cc(-c2ccncc2)nc2ccc(Br)cc12)C1CCCO1 (configuration not stated)	1	7	-4	2	/	/
COC(=O)C1=C(C)NC2=C(C(=O)CCC2)C1c1cccc(C)n1 (configuration not stated)	4	-3	0	28*	147*	121*
COCCNC(=O)C1(C)CCCN(C(=O)c2ccc(F)c(Cl)c2)C1 (configuration not stated)	9	/	/	-1	/	/
